According to PubChem BioAssay AID1159580 (chemical genetic matrix, 2015):
Several values for one entry are separate records, joined by “and”; a condition that tells them apart may be missing. Equal entries are not always repeated. The campaign covered roughly 5,500 compounds. About 2,000 (36%) were called active. Roughly 18% stayed inconclusive and do not appear here. Rule as the data show it: active = normalized growth mostly below about 0.91 (no sharp cut-off); inconclusive = no clear call, values can overlap the other calls; inactive = mostly above about 0.92. The list shows a part of the results.

Test: chemical genetic growth profiling, strain panel (AID 1159580);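 also: tested at 20 µM; growth read once vehicle control cultures reached saturation at 30 °C; 1 = growth at the plate median or of vehicle wells; lower values mean less growth of the strain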
Details: S. cerevisiae deletion strains, growth OD

Measured: normalized growth

NC(=O)NC(=O)Cc1ccccc1
inactive: locus YAL013W, strain DEP1, stronger effect = lower value 1.03 | locus YAL021C, strain ccr4, stronger effect = lower value 0.999 | locus YAL026C, strain drs2, stronger effect = lower value 0.976 | locus YAL030W, strain snc1, stronger effect = lower value 0.995 | locus YBL061C, strain skt5, stronger effect = lower value 0.975 | locus YBR009C, strain hhf1, stronger effect = lower value 1.04 | locus YBR021W, strain FUR4, stronger effect = lower value 1.02 | locus YBR023C, strain chs3, stronger effect = lower value 0.974 | locus YBR171W, strain sec66, stronger effect = lower value 0.992 | locus YBR229C, strain ROT2, stronger effect = lower value 0.995 | locus YBR231C, strain swc5, stronger effect = lower value 1.01 | locus YBR279W, strain paf1, stronger effect = lower value 0.979 | locus YCL011C, strain gbp2, stronger effect = lower value 0.961 | locus YCL016C, strain dcc1, stronger effect = lower value 0.96 | locus YCL029C, strain bik1, stronger effect = lower value 0.997 | locus YCL069W, strain vba3, stronger effect = lower value 1.01 | locus YCR088W, strain abp1, stronger effect = lower value 0.993 | locus YDL005C, strain med2, stronger effect = lower value 0.98 | locus YDL035C, strain GPR1, stronger effect = lower value 1.02 | locus YDL040C, strain nat1, stronger effect = lower value 0.991 | locus YDL074C, strain BRE1, stronger effect = lower value 1.16 | locus YDL101C, strain DUN1, stronger effect = lower value 1 | locus YDL134C, strain PPH21, stronger effect = lower value 1 | locus YDL185W, strain tfp1, stronger effect = lower value 0.992 | locus YDL192W, strain arf1, stronger effect = lower value 0.991 | locus YDR001C, strain nth1, stronger effect = lower value 0.98 | locus YDR069C, strain doa4, stronger effect = lower value 0.99 | locus YDR101C, strain arx1, stronger effect = lower value 0.994 | locus YDR137W, strain rgp1, stronger effect = lower value 0.979 | locus YDR150W, strain NUM1, stronger effect = lower value 1.01 | locus YDR159W, strain sac3, stronger effect = lower value 0.997 | locus YDR162C, strain NBP2, stronger effect = lower value 1.04 | locus YDR195W, strain ref2 0.994 | locus YDR297W, strain sur2, stronger effect = lower value 0.996 | locus YDR318W, strain mcm21, stronger effect = lower value 0.993 | locus YDR334W, strain swr1, stronger effect = lower value 0.978 | locus YDR335W, strain msn5, stronger effect = lower value 0.964 | locus YDR388W, stronger effect = lower value 0.995 | locus YDR392W, strain spt3, stronger effect = lower value 0.916 | locus YDR502C, strain sam2, stronger effect = lower value 1.01 | locus YEL003W, strain gim4, stronger effect = lower value 0.998 | locus YEL037C, strain rad23, stronger effect = lower value 0.983 | locus YEL061C, strain CIN8 (second series), stronger effect = lower value 0.976 | locus YEL061C, strain CIN8, stronger effect = lower value 1.03 | locus YER015W, strain faa2, stronger effect = lower value 0.99 | locus YER016W, strain bim1, stronger effect = lower value 0.96 | locus YER110C, stronger effect = lower value 0.998 | locus YER111C, strain swi4, stronger effect = lower value 0.981 | locus YER155C, strain BEM2 (second series), stronger effect = lower value 1.04 | locus YER155C, strain BEM2, stronger effect = lower value 1 | locus YER167W, strain BCK2, stronger effect = lower value 1 | locus YFR010W, strain ubp6, stronger effect = lower value 1.01 | locus YGL078C, strain dbp3, stronger effect = lower value 1 | locus YGL086W, strain mad1, stronger effect = lower value 0.995 | locus YGL167C, strain pmr1, stronger effect = lower value 1 | locus YGL173C, strain kem1, stronger effect = lower value 1.04 | locus YGL227W, strain vid30, stronger effect = lower value 1 | locus YGL240W, strain doc1, stronger effect = lower value 1.04 | locus YGL248W, strain PDE1, stronger effect = lower value 1 | locus YGL253W, strain hxk2, stronger effect = lower value 0.955 | locus YGR078C, strain PAC10, stronger effect = lower value 1.01 | locus YGR135W, strain pre9, stronger effect = lower value 0.993 | locus YGR229C, strain SMI1, stronger effect = lower value 1.13 | locus YGR252W, strain gcn5, stronger effect = lower value 1.14 | locus YHR013C, strain ard1, stronger effect = lower value 0.964 | locus YHR027C, strain rpn1, stronger effect = lower value 0.999 | locus YHR030C, strain SLT2, stronger effect = lower value 1 and 0.964 | locus YHR079C, strain IRE1 (second series), stronger effect = lower value 1 | locus YHR079C, strain IRE1, stronger effect = lower value 0.978 | locus YHR094C, strain hxt1, stronger effect = lower value 1 | locus YHR129C, strain ARP1, stronger effect = lower value 1 | locus YHR142W, strain chs7, stronger effect = lower value 0.931 | locus YHR200W, strain rpn10, stronger effect = lower value 0.991 | locus YIL066C, strain RNR3, stronger effect = lower value 1.01 | locus YIL073C, strain SPO22, stronger effect = lower value 0.979 | locus YIL125W, strain kgd1, stronger effect = lower value 1 | locus YIR030C, strain dcg1, stronger effect = lower value 0.995 | locus YJL092W, strain hpr5, stronger effect = lower value 0.977 | locus YJL095W, strain BCK1 (second series), stronger effect = lower value 0.967 | locus YJL095W, strain BCK1, stronger effect = lower value 1.04 and 0.989 | locus YJL115W, strain asf1, stronger effect = lower value 0.957 | locus YJL129C, strain trk1, stronger effect = lower value 0.955 | locus YJL134W, strain LCB3, stronger effect = lower value 1.01 | locus YJL154C, strain vps35, stronger effect = lower value 0.984 | locus YJL164C, strain tpk1, stronger effect = lower value 0.998 | locus YJL166W, strain qcr8, stronger effect = lower value 1 | locus YJL168C, strain set2, stronger effect = lower value 0.997 | locus YJL187C, strain SWE1 (second series), stronger effect = lower value 0.995 | locus YJL187C, strain SWE1, stronger effect = lower value 0.994 | locus YJR043C, strain POL32, stronger effect = lower value 1.03 | locus YJR066W, strain TOR1, stronger effect = lower value 0.931
